Hit rate of the full screen: of about 16,000 compounds, about 5,100 (32%) were called active. Roughly 25% stayed inconclusive and do not appear here. Some of the results follow. A number with no mark means an inactive call. Calls come from the whole dose curve; as a rule, active = well fitted curve in the direction sought with a large enough effect; inconclusive = small, poorly fitted or top-dose-only effect, or effect the other way; inactive = no such curve, though single readings can be large or run the other way.
These molecules were tested against Cytochrome P450 3A4 (Homo sapiens) (UniProt P08684) (assay: Cytochrome panel assay with activity outcomes). Details: recombinant CYP, pro-luciferin dealkylation, luminescence, p450-cyp3a4; series mostly up to 57.1 µM.
Sequence of Cytochrome P450 3A4 (Homo sapiens) (P08684 whole entry, looked up): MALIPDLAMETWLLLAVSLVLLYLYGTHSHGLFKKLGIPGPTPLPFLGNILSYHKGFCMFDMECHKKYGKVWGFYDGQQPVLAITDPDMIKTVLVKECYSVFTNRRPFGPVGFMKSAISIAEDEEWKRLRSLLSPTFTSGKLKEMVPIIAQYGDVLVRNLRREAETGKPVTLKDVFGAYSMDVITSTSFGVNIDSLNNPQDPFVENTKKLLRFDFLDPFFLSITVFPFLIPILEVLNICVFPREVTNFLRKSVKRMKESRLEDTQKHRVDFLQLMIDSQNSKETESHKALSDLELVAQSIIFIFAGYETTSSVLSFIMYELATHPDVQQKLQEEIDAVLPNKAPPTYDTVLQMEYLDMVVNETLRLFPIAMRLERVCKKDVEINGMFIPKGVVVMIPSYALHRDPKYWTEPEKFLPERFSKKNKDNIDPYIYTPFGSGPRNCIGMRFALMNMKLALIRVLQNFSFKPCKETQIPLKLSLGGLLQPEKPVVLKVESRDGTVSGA
In the case of `O=C1CN=C(Nc2ccccc2)N1Cc1cccs1`, the activity, negative = inhibition is reported as -6.15% [at 2.29 µM].
In the case of `CCN(C(=O)COc1cc(=O)n(C)c2ccccc12)c1cccc(Cl)c1`, the AC50 is reported as 3.55 µM (active).
With `Cn1c(CNC(=O)Nc2ccccc2)nnc1SCc1ccccc1` the AC50 was 14.1 µM (active).
With `CCc1c(C)c2c(C)[nH]nc2oc1=O` the AC50 was “inactive”.
`CC(C)(C)c1ccc(OCC(=O)NNC(=O)Cc2cccs2)cc1` was tested, and the AC50 was 3.98 µM (active).
In the case of `c1ccc(-c2nc3ccccn3c2NCc2ccc3c(c2)OCO3)cc1`, the AC50 is reported as 0.501 µM (active).
`COC(=O)N1CCC2(CCN(C(=O)Nc3cccc(F)c3)CC2)CC1` was tested, and the AC50 was “inactive”.
With `CC(C)Nc1cc(C(F)(F)F)nc(-c2ccccn2)n1` the AC50 was “inactive”.
In the case of `COc1ccc(CNc2ncnc3ccc(-c4ccc(N(C)C)cc4)cc23)c(OC)c1`, the AC50 is reported as 3.98 µM (active).
With `Cn1c(-c2ccc(F)cc2)cnc1NCc1cccc(F)c1` the AC50 was 8.91 µM (active).
`COc1cccc(CNc2ccc3nc(-c4ccc(N)cc4)c(OC)n3n2)c1` was tested, and the AC50 was 5.01 µM (active).
With `COc1ccc(/C(O)=C2/C(=O)C(=O)N(Cc3cccnc3)C2c2ccco2)cc1OC` (stereo not given) the AC50 was 14.1 µM (active).
In the case of `COC(=O)C1(Cc2ccccc2)C=C2C(=C(C(C)C)C(=O)C2C)CN1` (stereo not given), the AC50 is reported as 7.94 µM (active).
Molecule `CCOc1ccccc1/C=C(\C#N)C(N)=O` has an activity, negative = inhibition of -4.52% [at 11.4 µM].
`CCOc1cc(/C=N/NC(=O)CNc2cccc(C)c2)ccc1OC(=O)c1ccccc1` was tested, and the AC50 was “inactive”.
With `CCCc1cc2c(n1Cc1ccc(OC)cc1)C(C)C1CN(C(=O)c3ccccc3)C(C)(C(=O)OC)C21` (stereo not given) the AC50 was 3.16 µM (active).
`COC(=O)c1cc(NC(=O)CC2NC3CCCCC3NC2=O)cc(C(=O)OC)c1` (stereo not given) was tested, and the AC50 was 28.2 µM (active).
For `COC(=O)[C@@]1(Cc2ccccc2)[C@H]2c3cc(C(=O)N4CCCC4)n(CC4CC4)c3C[C@H]2CN1C(=O)c1ccccc1`, the AC50 was 3.16 µM (active).
With `N[C@H](C(=O)O)c1ccc(C(=O)O)cc1` the AC50 was “inactive”.
For `COCCNC(=O)CCn1nc(-c2ccc(Cl)cc2)ccc1=O`, the AC50 was “inactive”.
In the case of `NC(=O)CC(c1ccccc1)c1ccco1` (stereo not given), the AC50 is reported as “inactive”.
`CCC[C@H](Sc1nc(N)nc2nc[nH]c12)C(=O)O` was tested, and the activity, negative = inhibition was -4.34% [at 11.4 µM].
With `C/C(CCN1CCCCc2nc(C)c(C)cc21)=N\O[C@@H](C)CN1CCCc2nc(C)c(C)cc21` the AC50 was 3.16 µM (active).
With `O=C(c1ccc2nc3ccc(Cl)cc3c(=O)n2c1)N1CCOCC1` the AC50 was “inactive”.
With `O=C(N/N=C/c1ccc2cccc(OCc3ccccc3)c2n1)c1ccc(Br)cc1` the activity, negative = inhibition was -19% [at 2.29 µM].
For `COCCn1c(=O)c(C)nc2cnc(Nc3cccc(OC)c3)nc21`, the AC50 was 15.8 µM (active).
With `CC(=O)Nc1ccc(S(=O)(=O)N2CCC(N(C)CCC(C)C)CC2)cc1` the AC50 was “inactive”.
In the case of `Cc1cccc(N(CC(=O)N2CCOCC2)S(C)(=O)=O)c1`, the AC50 is reported as “inactive”.
With `COc1ncc2nc(-c3ccc(Cl)cc3)c(=O)n(C)c2n1` the AC50 was 25.1 µM (active).
In the case of `COc1ccc(-n2nnnc2/C=C\Nc2ccccc2C(=O)c2ccccc2)cc1`, the AC50 is reported as “inactive”.
For `Cc1cnc(CNc2ncncc2-c2ccc(N(C)C)cc2)cn1`, the AC50 was 2 µM (active).
In the case of `CC(Sc1ccc2c(c1)OCCO2)C(=O)Nc1ncc(Cl)cc1Cl` (stereo not given), the AC50 is reported as 14.1 µM (active).
Molecule `COC(=O)Nc1nc2ccc(Sc3ccccc3)cc2[nH]1` has an activity, negative = inhibition of -22.1% [at 25.6 µM].
With `NS(=O)(=O)c1cc(Br)c(N=Nc2ccc(O)c3ncccc23)c(Br)c1` the activity, negative = inhibition was -8.46% [at 11.4 µM].
With `Oc1ccccc1CNn1cnnc1` the AC50 was “inactive”.
For `O=C(CN1C(=O)C2C3C=CC(C3)C2C1=O)Nc1ccc(C(=O)O)cc1` (stereo not given), the AC50 was “inactive”.
Molecule `CC(=O)CCCCn1c(=O)c2c(ncn2C)n(C)c1=O` has an activity, negative = inhibition of -0.936% [at 25.6 µM].
In the case of `COc1cccc(C(=O)/C=C/c2ccc(SC)cc2)c1`, the AC50 is reported as 3.98 µM (active).
For `CNC(=S)N1CCN(c2ccccc2OC)CC1`, the AC50 was 10 µM (active).
`NS(=O)(=O)c1cc(C(=O)O)cc(N2CCCC2)c1Oc1ccccc1` was tested, and the AC50 was “inactive”.
Molecule `O=C(NNC(=S)NC(=O)c1cccnc1)c1ccccc1` has an activity, negative = inhibition of 1.97% [at 2.29 µM].
In the case of `CC1=NCC[N@@+]1(CCc1ccccc1)Cc1ccccc1`, the activity, negative = inhibition is reported as -18.6% [at 11.4 µM].
For `Clc1ccccc1C(Nc1cnccn1)Nc1cnccn1`, the activity, negative = inhibition was -4.71% [at 11.4 µM].
`CC(C)CC(=O)Nc1ccc2c(c1)oc1ccccc12` was tested, and the AC50 was “inactive”.
With `CCCCOc1ccc(OC(=O)c2cccnc2)cc1` the AC50 was “inactive”.
With `COCCNc1ncnc2ccc(-c3cccc(NS(C)(=O)=O)c3)cc12` the AC50 was 15.8 µM (active).
`CCC/C=C(\CCC)C(NC(=O)Cc1ccccc1)c1ccc(C(=O)OC)cc1` (stereo not given) was tested, and the AC50 was 3.98 µM (active).
In the case of `Cc1cc2cc(C)c3nnc(SCC(=O)NCc4ccc5c(c4)OCO5)n3c2cc1C`, the AC50 is reported as 0.562 µM (active).
For `O=C1C=C(c2cccs2)CC(c2cccs2)C1n1cnc([N+](=O)[O-])c1` (stereo not given), the AC50 was “inactive”.
With `CC(C)C(C(=O)NCC1CCCO1)N(Cc1ccco1)C(=O)CNS(=O)(=O)c1ccc(F)cc1` (stereo not given) the AC50 was 5.01 µM (active).
For `N=C(N)SCCc1ccc(OCc2ccc([N+](=O)[O-])cc2)cc1`, the AC50 was “inactive”.
Work on `Oc1c(Cl)cc(C(c2cc(Cl)c(O)c(Cl)c2)C(c2cc(Cl)c(O)c(Cl)c2)c2cc(Cl)c(O)c(Cl)c2)cc1Cl` yielded an activity, negative = inhibition of -26.2% [at 11.4 µM].
In the case of `CCCn1c(N)c(C(=O)CSc2nc(C)cs2)c(=O)n(C)c1=O`, the AC50 is reported as 6.31 µM (active).
For `O=C(CCCCC(=O)Nc1c(I)cc(I)c(C(=O)O)c1I)Nc1c(I)cc(I)c(C(=O)O)c1I`, the AC50 was “inactive”.
For `Cc1cc(C)nc(NC(=O)c2cccc([N+](=O)[O-])c2C)n1`, the AC50 was “inactive”.
`CCCCN1CCC(CCC(=O)c2cc(Cl)c(N)cc2OC)CC1` was tested, and the AC50 was “inactive”.
With `C=Cc1c(C)c2cc3[nH]c(cc4nc(cc5nc(cc1[nH]2)C(C)=C5CCC(=O)O)C(CCC(=O)O)=C4C)c(C)c3C=C` the AC50 was “inactive”.
With `COc1ccc(NC(=O)c2cc(-c3cccnc3)nc3ccc(C)cc23)cc1OC` the AC50 was 1.41 µM (active).
In the case of `Nc1cccc(OCc2nc(N)nc(N)c2-c2ccc(Cl)cc2)c1`, the AC50 is reported as 1.58 µM (active).
For `O=C(Cn1c(SCC(=O)N2CCc3ccccc3C2)nc2ccccc21)NC1CCCC1`, the AC50 was 3.55 µM (active).
In the case of `Cc1nc2cnc(Oc3ccccc3)nc2n(C)c1=O`, the AC50 is reported as “inactive”.
For `C=CCNCCCCOc1c(Cl)cc(C)cc1Br`, the AC50 was 14.1 µM (active).
With `CCC(C)(C)n1nnnc1C(c1cc2cc3c(cc2[nH]c1=O)OCO3)N1CCCCC1` (stereo not given) the AC50 was 1.58 µM (active).
In the case of `COC(=O)c1ccc(C23CC2(C(NP(=O)(c2ccccc2)c2ccccc2)c2ccccc2)C3)cc1` (stereo not given), the AC50 is reported as 3.16 µM (active).
For `Nc1cc(=O)nc(SCC(=O)Nc2cccc3ccccc23)n1CCc1ccccc1`, the AC50 was 0.126 µM (active).
With `CN(c1ccc(C(=O)NCC2CCCO2)cc1)S(=O)(=O)c1ccccc1` (stereo not given) the AC50 was “inactive”.
In the case of `Cc1n[nH]c(C)c1S(=O)(=O)N1CCOCC1`, the AC50 is reported as “inactive”.
`Fc1ccc(Nc2nc(-c3ccoc3)nc3ccccc23)cc1` was tested, and the AC50 was 3.98 µM (active).
`CC(=O)N1CCC2(CCN(Cc3ccccc3)CC2)CC1` was tested, and the AC50 was “inactive”.
Work on `c1c[nH]c(CN2CCN(Cc3ncc[nH]3)CC2)n1` yielded an activity, negative = inhibition of -22.2% [at 11.4 µM].
`O=C1c2c(O)cc(O)cc2O[C@@H](c2ccc(O)c(O)c2)[C@H]1O` was tested, and the AC50 was 10 µM (active).
For `C=CCOC(=O)C1=C(C)NC(SCC(=O)OCC)=C(C#N)C1c1ccc(C)cc1` (stereo not given), the AC50 was 2.24 µM (active).
In the case of `COc1ccc(C(C(=O)NC2CCCCC2)N(C(=O)c2sc(C)nc2C)c2ccc(C(C)=O)cc2)cc1` (stereo not given), the AC50 is reported as 25.1 µM (active).
For `CCOC(=O)C(CC)(CC)C(=O)/C=C/c1ccc(Br)cc1`, the AC50 was “inactive”.
In the case of `CCCCCCCCCCCCC(=O)N1CCCC[C@H]1CNC(=O)[C@@H](N)CCCCN`, the AC50 is reported as “inactive”.
For `COC1(OC)N=C(NC(=O)Nc2ccccc2)C2(C#N)C(c3ccccc3)C12C#N` (stereo not given), the AC50 was “inactive”.
With `COc1ccc2[nH]cc(CCNc3ncncc3-c3c(C)noc3C)c2c1` the AC50 was 0.794 µM (active).
For `COc1ccc(NC(=O)CC#N)cc1OC`, the AC50 was “inactive”.
For `CC(=O)Nc1ccc(NC(=O)Cn2c(-c3ccc(F)cc3)cnc2SCC(=O)Nc2c(C)cccc2C)cc1`, the AC50 was 3.16 µM (active).
`CCC(=O)NC(NCC1CCCO1)C(Cl)(Cl)Cl` (stereo not given) was tested, and the AC50 was “inactive”.
In the case of `NS(=O)(=O)c1cc(C(=O)O)c(Cl)c([N+](=O)[O-])c1Cl`, the activity, negative = inhibition is reported as -5.24% [at 11.4 µM].
In the case of `Cc1noc(C)c1-c1nccc(NCc2cccnc2)n1`, the AC50 is reported as 3.98 µM (active).
With `CC(=O)Nc1ccc(C2=NN(CC#N)C(=O)SC2)cc1` the AC50 was “inactive”.
With `CCCC(=O)Nc1cc(-c2cn3cccnc3n2)ccc1OC` the AC50 was “inactive”.
In the case of `Cc1ccc(C)c(-c2cc(C(=O)Nc3nccs3)c3ccccc3n2)c1`, the AC50 is reported as 2.82 µM (active).
For `O=C(O)CC1(CC(=O)O)Nc2ccccc2SC1=O`, the activity, negative = inhibition was -8.21% [at 11.4 µM].
In the case of `NC(=O)N1c2ccccc2C=Cc2ccccc21`, the AC50 is reported as “inactive”.
`O=C(Nc1ccnc(-c2cccnc2)n1)c1cccc(Cl)c1Cl` was tested, and the AC50 was 4.47 µM (active).
Molecule `FC(F)(F)c1ccc(/C=N/N2CCN(Cc3cccc4ccccc34)CC2)cc1` has an activity, negative = inhibition of 15.5% [at 2.29 µM].
`COC(=O)c1ccccc1Oc1c(F)c(F)nc(N2CCOCC2)c1F` was tested, and the AC50 was “inactive”.
With `COc1ccccc1-c1cc(NCc2cccc(C)c2)ncn1` the AC50 was 6.31 µM (active).
For `O=c1c(Oc2ccccc2Br)c(C(F)(F)F)oc2c(CN3CCCC3)c(O)ccc12`, the AC50 was “inactive”.
`CC(C)=CCC/C(C)=C/CO/N=C1/C[C@@H](O)[C@@H](O)[C@@H]2[C@@H]3C(=O)N(C[C@@H]4CCCO4)C(=O)[C@H]3CC[C@@H]12` showed an activity, negative = inhibition of -23% [at 11.4 µM].
For `CCCCN(C(=O)Nc1ccc(OCC)cc1)C1CCN(C(C)=O)CC1`, the AC50 was “inactive”.
In the case of `CCCN(CCC)S(=O)(=O)c1ccc(C(=O)O)cc1`, the AC50 is reported as “inactive”.

— PubChem BioAssay AID1851 (National Center for Advancing Translational Sciences (NCATS), 2009)
% is set by controls: 0 for no effect and ±100 for the full control effect.
